{"source": "PubChem BioAssay AID652115", "about": "(Broad Institute, 2013)", "note": "“And” between values parts separate entries of the source, which are not always exact repeats. Identical values can stand only once. Among all 330,000 compounds or so, about 3,800 (1.2%) were called active. Rule as the data show it: active = inhibition above about 15%; inconclusive = no clear call, values can overlap the other calls; inactive = below that. The sample as a whole holds a higher share of actives than the screen did. The source holds several records for some structures; these can differ, active in one and inactive in another."}
{"biological_target": "NAD-dependent protein deacylase sirtuin-5, mitochondrial (Homo sapiens) (UniProt Q9NXA8)", "sequence (Q9NXA8 whole entry, looked up)": "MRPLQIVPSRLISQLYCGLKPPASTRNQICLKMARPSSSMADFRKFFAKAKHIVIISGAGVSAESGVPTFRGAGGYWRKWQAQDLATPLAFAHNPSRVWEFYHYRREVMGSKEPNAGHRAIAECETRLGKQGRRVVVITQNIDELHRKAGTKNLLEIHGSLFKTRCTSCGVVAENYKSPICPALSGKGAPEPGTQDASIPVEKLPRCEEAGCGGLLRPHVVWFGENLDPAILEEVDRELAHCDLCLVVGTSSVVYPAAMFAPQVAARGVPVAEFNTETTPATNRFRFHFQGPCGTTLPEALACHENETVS", "assay": "blockers of sirtuin-5 deacylase activity – biochemical, fluorescence imaging, single point, set 5, primary screen (AID 652115)", "conditions": "Purified SirT5, succinyl-peptide AMC, trypsin-coupled fluorescence; at 15 µM; stronger effect = higher value"}
{"smiles": "Cc1ccc(S(=O)(=O)N(C)C[C@@H]2Oc3ccc(N(C)C)cc3C(=O)N([C@@H](C)CO)C[C@H]2C)cc1", "inhibition": "-7.63% (inactive)"}
{"smiles": "O=C(C=CC(=O)Nc1ccc(F)cc1F)Nc1ccc(F)cc1F", "inhibition": "2.61% (inactive)"}
{"smiles": "Cc1noc(C)c1NC(=O)N[C@@H]1C=C[C@@H](CC(=O)Nc2ccccc2)O[C@H]1CO", "inhibition": "32.2% (active)"}
{"smiles": "COc1cccc(/C=C2/SC(=S)N(CC(=O)NC3C=CS(=O)(=O)C3)C2=O)c1", "note": "(stereo not drawn)", "inhibition": "7.07% (inactive)"}
{"smiles": "C[C@H](CO)N1C[C@H](C)[C@H](CN(C)CC2CCCCC2)OCCCC[C@H](C)Oc2ccc(NS(=O)(=O)c3ccc(F)cc3)cc2C1=O", "inhibition": "13.2% (inactive)"}
{"smiles": "Cc1ccc(C(=O)NCC(=O)NCc2cc(=O)n(C)c(=O)n2C)cc1", "inhibition": "31.9% (active)"}
{"smiles": "COc1ccc(NC(=O)Nc2ccc3c(c2)C(=O)N([C@H](C)CO)C[C@@H](C)[C@H](CN(C)CC2CCCCC2)OCCCC[C@@H](C)O3)cc1", "inhibition": "-2.57% (inactive)"}
{"smiles": "CC(=O)Nc1ccc2c3c(ccc([N+](=O)[O-])c13)CC2", "inhibition": "-1.7% (inactive)"}
{"smiles": "Cc1ccc(F)cc1S(=O)(=O)N[C@@H]1CCN(Cc2ccc(-c3ccccc3)cc2)C1", "inhibition": "4.54% (inactive)"}
{"smiles": "C=C(C)COc1ccc(-c2ncncc2-c2ccc(OC)cc2)c(O)c1", "inhibition": "24.8% (active)"}
{"smiles": "Cc1ccccc1NC(=O)CSC(=O)c1ccccc1", "inhibition": "-2.14% (inactive)"}
{"smiles": "COc1cccc(-c2cnc3c(c2)C(=O)N([C@@H](C)CO)C[C@H](C)[C@H](CN(C)C(C)=O)O3)c1", "inhibition": "2.24% (inactive)"}
{"smiles": "C/C=C/c1ccc2c(c1)O[C@@H](CN(C)S(=O)(=O)c1ccc(F)cc1)[C@@H](C)CN([C@H](C)CO)S2(=O)=O", "inhibition": "7.93% (inactive)"}
{"smiles": "COc1ccc2c3c(n(C)c2c1)[C@H](CO)N(S(=O)(=O)c1ccc(C)cc1)CC31CN(C(=O)c2ccccn2)C1", "inhibition": "1.96% (inactive)"}
{"smiles": "CCCNC(=S)N1CCC(NC(=O)c2ccc(OC)cc2)CC1", "inhibition": "2.19% (inactive)"}
{"smiles": "C[C@@H](NC(=O)C[C@H]1C[C@H]2c3cc(NC(=O)C4CCOCC4)ccc3O[C@H]2[C@@H](CO)O1)c1ccccc1", "inhibition": "-0.41% (inactive)"}
{"smiles": "CN1C(=O)c2cc(NC(=O)NC3CCCC3)ccc2OC[C@@H]2O[C@@H](CC(=O)O)CC[C@H]21", "inhibition": "-7.32% (inactive)"}
{"smiles": "CCCN1[C@H](C(=O)N[C@H](C)c2ccccc2)[C@@H](CO)[C@@H]2Cn3c(ccc(-c4ccccc4)c3=O)[C@@H]21", "inhibition": "-2.75% (inactive)"}
{"smiles": "C[C@@H]1CN([C@@H](C)CO)C(=O)c2cc(/C=C/c3ccccc3)cnc2O[C@H]1CN(C)C(=O)Nc1ccc(C(F)(F)F)cc1", "inhibition": "8.54% (inactive)"}
{"smiles": "C[C@@H]1CN([C@@H](C)CO)C(=O)c2cc(/C=C/c3ccccc3)cnc2O[C@@H]1CN(C)C(=O)CN(C)C", "inhibition": "-20% (inactive)"}
{"smiles": "COCC(=O)N1CC2(C1)[C@@H](c1ccc(-c3cccc(F)c3)cc1)[C@@H](CO)N2C(=O)COC", "inhibition": "-1.31% (inactive)"}
{"smiles": "O=C(Cc1ccncc1)N[C@@H]1CC[C@H](CCn2cc(-c3ccccc3F)nn2)O[C@H]1CO", "inhibition": "1.05% (inactive)"}
{"smiles": "O=C(O)c1ccccc1/C=N/Nc1ccc(S(=O)(=O)Nc2ccc(Cl)cc2)cc1[N+](=O)[O-]", "inhibition": "10.8% (inactive)"}
{"smiles": "C[C@H](O)C#Cc1ccc2c(c1)O[C@@H](CN(C)C(=O)C1CCCCC1)[C@H](C)CN([C@@H](C)CO)S2(=O)=O", "inhibition": "5.37% (inactive)"}
{"smiles": "Cc1occc1C(=O)NNC(=S)NCC(C)C", "inhibition": "19.4% (active)"}
{"smiles": "COCC(=O)N1CC2(C1)[C@H](c1ccc(-c3cccc(F)c3)cc1)[C@@H](CO)N2C(=O)COC", "inhibition": "-3.18% (inactive)"}
{"smiles": "C[C@@H]1CN([C@H](C)CO)C(=O)c2cc(NC(=O)C3CC3)ccc2O[C@@H]1CN(C)C", "inhibition": "-4.11% (inactive)"}
{"smiles": "CO[C@@H]1CN(C)C(=O)c2cc(NC(=O)C3CC3)ccc2OC[C@@H](C)N(Cc2nccs2)C[C@@H]1C", "inhibition": "-0.135% (inactive)"}
{"smiles": "CCCNC(=O)N1CC(=O)N2[C@H](CO)[C@@H](c3ccc(-c4ccc(F)cc4)cc3)[C@H]2C1", "inhibition": "4.11% (inactive)"}
{"smiles": "CC(C)(O)C#Cc1ccc(CNC[C@H]2O[C@@H](n3cnc4c(=O)[nH]c(N)nc43)[C@H](O)[C@@H]2O)s1", "inhibition": "-5.95% (inactive)"}
{"smiles": "CO/N=C(\\C(=O)N[C@@H]1C(=O)N2C(C(=O)O)=C(COC(C)=O)CS[C@H]12)c1csc(N)n1", "note": "(stereo in doubt)", "inhibition": "-2.03% (inactive) and -4% (inactive) and 22.2% (active)"}
{"smiles": "O=C(C1CCC1)N1CC(=O)N2[C@H](C1)[C@@H](c1ccc(-c3ccccc3F)cc1)[C@@H]2CO", "inhibition": "3.28% (inactive)"}
{"smiles": "O=S(=O)(Cc1ccccc1)N1CCCCN2[C@@H](CO)[C@@H](c3ccc(-c4ccc(F)cc4)cc3)[C@@H]2C1", "inhibition": "4.06% (inactive)"}
{"smiles": "COC(=O)c1ccc(CSc2nnc(N)s2)o1", "inhibition": "16% (active)"}
{"smiles": "CC1=C(C(=O)N(C)C)CC(CC(=O)NCCN2CCOCC2)C(=O)N1Cc1ccccc1", "note": "(stereo not drawn)", "inhibition": "-4.9% (inactive)"}
{"smiles": "C=CC1=C(C(=O)O)N2C(=O)[C@@H](NC(=O)/C(=N\\OCC(=O)O)c3csc(N)n3)[C@H]2SC1", "inhibition": "31.1% (active)"}
{"smiles": "O=C(C[C@@H]1CC[C@H](NC(=O)Nc2ccc3c(c2)OCO3)[C@H](CO)O1)NCc1ccccc1", "inhibition": "-2.1% (inactive)"}
{"smiles": "COc1cccc(S(=O)(=O)Nc2ccc3c(c2)C(=O)N(C)C[C@@H](OC)[C@@H](C)CN[C@@H](C)CO3)c1", "inhibition": "5.28% (inactive)"}
{"smiles": "C[C@H]1CN([C@@H](C)CO)C(=O)Cc2cc(NC(=O)Cn3cnnn3)ccc2O[C@@H]1CN(C)Cc1ccc(-c2ccccc2)cc1", "inhibition": "4.01% (inactive)"}
